# Experimental data reported in ChEMBL document CHEMBL3988442, “University of Dundee, Small-Polar-MMV Screening Library” (2021).
# The campaign covered roughly 66,000 compounds. About 960 (1.5%) showed an effect of 50% or more. The list comes from a sample in which strong results are over-represented; it also holds similar structures and randomly drawn compounds.
# System: Trypanosoma brucei
# Test: Trypanosoma brucei 72 hour study
# Assay type: functional, organism-based
# Parameters: scale not given: in the data most compounds retested in dose-response had high values
smiles,measurement,setting,value
NC[C@H]1CC[C@H](C(NC(=O)CC2CCCCC2)c2ccccn2)CC1 (stereo not given in full),Percent Effect,"30.3 µM, […]",-8.457%
COc1cnc(C2(O)CCN(C(=O)c3ccccn3)CC2)c(OC)n1,Percent Effect,"30.3 µM, […]",-9.61%
COc1c(CNCCNC(=O)c2cccc(C)c2)c(C)nn1C.Cl,Percent Effect,"30.3 µM, […]",0.1013%
O=C(NCC1CC1)[C@H]1C[C@@H]2CN(C(=O)NCc3ccccc3)C[C@H]1O2,Percent Effect,"30 µM, 30.03 µM",46.62%
COc1cccc(-c2n[nH]cc2CNC2CCN(C(C)C)CC2)c1.Cl,Percent Effect,"30 µM, 30.03 µM",-15.13%
COc1c(CNC2CCOc3ccccc32)c(C(C)C)nn1C (stereo not given),Percent Effect,"30 µM, 30.03 µM",25.19%
CC(C)c1nn(C)c(Cl)c1CNC1CCOc2ccccc21.Cl (stereo not given),Percent Effect,"30 µM, 30.03 µM",55.88%
CC(C)c1nn(C)c(N(C)C)c1CNC1CCOc2ccccc21 (stereo not given),Percent Effect,"30 µM, 30.03 µM",-51.78%
CN1CC(=O)N(c2cccc(F)c2)CC12CCN(CC1CCOCC1)C2.O=C(O)C(F)(F)F.O=C(O)C(F)(F)F (stereo not given),Percent Effect,"30 µM, 30.03 µM",9.991%
COc1ccc(C2=Nn3c(CN)nnc3-c3ccccc3C2)cc1,Percent Effect,"30 µM, 30.03 µM",2.28%
COc1ncccc1C(=O)N1CCCC(n2ccnc2C)C1 (stereo not given),Percent Effect,"30.3 µM, […]",-7.34%
O=C(NC1CCN(Cc2cccc3c2OCCO3)CC1)c1cccs1,Percent Effect,10 µM,10.83%
same,Percent Effect,"30.3 µM, […]",7.019%
Cc1ccc(C(=O)NC2CCN(Cc3cccc4c3OCCO4)CC2)s1,Percent Effect,10 µM,-2.683%
same,Percent Effect,"30.3 µM, […]",68.24%
Cc1ccoc1C(=O)NC1CCN(Cc2ccccc2F)CC1,Percent Effect,10 µM,-23.23%
same,Percent Effect,"30.3 µM, […]",4.829%
Cc1ccoc1C(=O)NC1CCN(Cc2cccc3ccccc23)CC1,Percent Effect,10 µM,-9.27%
same,Percent Effect,"30.3 µM, […]",57.41%
Cc1ccoc1C(=O)NC1CCN(Cc2ccccc2C#N)CC1,Percent Effect,10 µM,15.78%
same,Percent Effect,"30.3 µM, […]",-0.9403%
CC(C)C(=O)NC1CCN(Cc2cccc3c2OCCO3)CC1,Percent Effect,"30 µM, 30.03 µM",-15.03%
O=C(O)C(F)(F)F.O=C(c1ccc(F)cc1)N1CCC2(CCN(Cc3ccccn3)C2=O)C1 (stereo not given),Percent Effect,"30 µM, 30.03 µM",-50.24%
Cc1csc2ncc(-c3ccnc(N4CCC[C@H](C(N)=O)C4)n3)c(=O)n12,Percent Effect,"30.3 µM, […]",-8.345%
CCN(CC)Cc1cn2c(n1)CN(C1CCOC1)CC2.O=C(O)C(F)(F)F.O=C(O)C(F)(F)F (stereo not given),Percent Effect,"30.3 µM, […]",-56.79%
Cc1ccccc1C(N)c1ccncc1.Cl (stereo not given),Percent Effect,"30.3 µM, […]",-1.36%
CCOc1c(F)cccc1C(=O)N(CC)C(C)c1ccncc1 (stereo not given),Percent Effect,"30.3 µM, […]",3.975%
CCOc1c(F)cccc1C(=O)N(CC)C(C)c1cccnc1 (stereo not given),Percent Effect,"30.3 µM, […]",6.068%
CCOc1c(F)cccc1C(=O)N(c1cccnc1)C(C)C,Percent Effect,"30.3 µM, […]",99.6%
Cc1cc(C(=O)N2CCC3(CC2)C(=O)N(C)CCN3CC(C)C)c(C)o1.O=C(O)C(F)(F)F,Percent Effect,"30.3 µM, […]",2.031%
